The source of these data is PubChem BioAssay AID686979 (National Center for Advancing Translational Sciences (NCATS), 2013).

The campaign covered roughly 420,000 compounds. About 50,000 (12%) were called active. Inconclusive results (about 26%) are left out. Many of the other results were omitted from the sample, so actives are more common in it than they were. Values without a mark were called inactive. Calls follow the shape of the dose curve; as a rule, active = well fitted inhibition curve with a large enough effect; inconclusive = small, poorly fitted or top-dose-only effect; inactive = flat fitted curve, though single readings scatter.
% is scaled to controls: 0 for no effect and ±100 for the full control effect; potency is read from the fitted curve at half-maximal effect.

A short description of this assay: qHTS for Inhibitors of human tyrosyl-DNA phosphodiesterase 1 (TDP1): qHTS in cells in presence of CPT. Also: nearly all actives have a fitted effect of over 55% in size. The following applies: chicken DT40 Tdp1-/-;hTDP1 cells + 20 nM CPT, ATP luminescence, 48 h; series mostly up to 46.2 µM; activity change, negative = growth inhibition: at the top concentration. The method in brief: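 Cell growth measured by CellTiter-Glo luminescence after a minimum 48 h, 37 C compound exposure with 20 nM CPT in Tdp1-knockout DT40 cells stably expressing hTDP1, seeded 400/well; qHTS titration format.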
For orientation: In qHTS, concentration-response curves come from the screen itself.
On to `COc1cc(C(=O)NCc2ccncc2)cc(Br)c1OCc1ccccc1`, for which the Potency is 18.4 µM (active).

`NC(=O)c1oc2ccccc2c1NC(=O)CS(=O)(=O)c1ccccc1`: the “activity change, negative = growth inhibition” value is -14.5%.

For the molecule `CC(C)(C)C(=O)NC(NC(=S)Nc1ccc(S(N)(=O)=O)cc1)C(Cl)(Cl)Cl` (stereo unspecified), the “activity change, negative = growth inhibition” value was -7.12%.

Consider `Cc1ccc2c(N)c(C(=O)c3ccccc3)sc2n1`, for which the “activity change, negative = growth inhibition” value was -24.8%.

As for `Cc1ccc(C)c(S(=O)(=O)n2nc(C)c(S(=O)(=O)N3CCC(C)CC3)c2C)c1`, the “activity change, negative = growth inhibition” value is -7.4%.

With `Cc1ccc(C(=O)NC(=S)Nc2ccccc2C)cc1`, the “activity change, negative = growth inhibition” value is -10.1%.

As to `CCC(=O)Nc1nc2ccccc2n1Cc1ccccc1C`, the Potency is 14.6 µM (active).

With `CCOC(=O)C1CCCN(S(=O)(=O)c2ccc3c(c2)C(C)(C)C(=O)N3C)C1` (stereo unspecified), the “activity change, negative = growth inhibition” value is -2.23%.

As for `Cc1cc2ccccc2n1CCNC(=O)c1ccc(F)cc1`, the Potency was 14.6 µM (active).

For the molecule `CCOc1ccc(CNC(=O)c2cc(-c3ccc(Cl)s3)nc3ccccc23)cc1`, the Potency is 20.6 µM (active).

`CN(C)S(=O)(=O)c1cccc(NC(=O)COC(=O)c2cc(=O)[nH]c(=O)[nH]2)c1`: the “activity change, negative = growth inhibition” value is 4.15%.

Turning to `CCOC(=O)C1(Cc2cccc(OC)c2)CCCN(S(=O)(=O)c2cccnc2)C1` (stereo unspecified), the “activity change, negative = growth inhibition” value is -5.29%.

With `COc1ccc(OC)c(C(=O)NC2CCCc3c2cnn3-c2cc(C)cc(C)c2)c1` (stereo unspecified), the Potency was 29.1 µM (active).

In the case of `Cc1ccnc(NS(=O)(=O)c2ccc(NC(=O)c3ccc(S(=O)(=O)N4CCOCC4)cc3)cc2)n1`, the “activity change, negative = growth inhibition” value was -0.712%.

On to `O=c1nc(NO)ccn1C1CCCO1` (stereo unspecified), for which the “activity change, negative = growth inhibition” value is -3.51%.

Turning to `O=C(Nc1cccc2cccnc12)c1ccc2sc([C@H]3C[C@H](O)[C@@H](CO)O3)nc2c1`, the Potency is 18.4 µM (active).

As for `COc1ccc(C(=O)COC(=O)CCCC(=O)Nc2cc(C(F)(F)F)ccc2Cl)cc1`, the “activity change, negative = growth inhibition” value is -17.6%.

Take `O=C(CN(C(=O)c1csnn1)c1cccc(Cl)c1)NC1CCCC1`: the “activity change, negative = growth inhibition” value was -0.246%.

With `Nc1cc(C(=O)N2CCN(c3ccccc3Cl)CC2)ccc1N1CC2CC(C1)c1cccc(=O)n1C2` (stereo unspecified), the “activity change, negative = growth inhibition” value was -25.3%.

For `CC(C)N=C1CCCC1C(=S)SSC(=S)C1CCCC1=NC(C)C` (stereo unspecified), the Potency was 0.0366 µM (active).

Consider `CN(CC(=O)Nc1ccc(F)c(F)c1F)C(=O)C1CC(=O)N(C2CCCC2)C1` (stereo unspecified), for which the “activity change, negative = growth inhibition” value was -10%.

Consider `Cc1ccc(S(=O)(=O)N2CCc3cc(C(=O)Nc4ccc(Cl)cc4C)ccc32)cc1`, for which the “activity change, negative = growth inhibition” value is -7.99%.

Turning to `Cc1ccc(C(=O)NCCc2nnc(SCC(=O)Nc3cccc(C(=O)O)c3)n2C)cc1`, the “activity change, negative = growth inhibition” value is 0.587%.

`COc1ccccc1-c1cnn2c(N3CCOCC3)cc(C)nc12`: the “activity change, negative = growth inhibition” value was 10.4%.

`Cc1cc(C)nc(-n2nc(C)cc2NC(=O)c2ccc(F)cc2F)n1`: the Potency is 4.11 µM (active).

For the molecule `COc1ccc(S(=O)(=O)N2CCN(C(=S)NCC3CCCO3)CC2)cc1OC` (stereo unspecified), the “activity change, negative = growth inhibition” value was 6.64%.

As to `CCOc1ccc(NC(=O)CN(C)C(=O)Cn2c(=O)cnc3ccccc32)cc1OCC`, the “activity change, negative = growth inhibition” value was 0.823%.

For `O=c1cc(-c2ccccc2)[nH]c2cc(F)ccc12`, the Potency is 0.92 µM (active).

As to `CCN(C(=O)COC(=O)c1c(C)nn(-c2ccccc2)c1Cl)c1c(N)n(Cc2ccccc2)c(=O)[nH]c1=O`, the “activity change, negative = growth inhibition” value was 7.19%.

Take `Cc1cc(C(=O)COc2ccccc2[N+](=O)[O-])c(C)n1-c1cccc(S(=O)(=O)N2CCOCC2)c1`: the Potency was 16.4 µM (active).

For `Cc1ccsc1C(=O)NCCc1ccco1`, the “activity change, negative = growth inhibition” value is -2.34%.

Consider `CCOC(=O)c1cc(NC(=O)c2cccnc2)cc(C(=O)OCC)c1`, for which the “activity change, negative = growth inhibition” value was -8.88%.

In the case of `O=C(NC1CCN(Cc2ccccc2)CC1)c1ccccc1F`, the “activity change, negative = growth inhibition” value is -25.2%.

As to `O=C(NCCO)C(=O)NCC(c1ccc2c(c1)OCO2)N1CCN(c2ccc(F)cc2)CC1` (stereo unspecified), the “activity change, negative = growth inhibition” value was 2.47%.

Turning to `COc1cc2ccc(C(C)=O)c(O)c2cc1OC`, the “activity change, negative = growth inhibition” value is 9.28%.

`COc1cc(F)ccc1-c1cc(C(=O)NCC2CCCCC2)[nH]n1`: the “activity change, negative = growth inhibition” value was -24.6%.

Regarding `Cc1cc(Br)ccc1NC(=O)c1cnc(N2CCN(c3ccccn3)CC2)c2ccccc12`, the Potency is 14.6 µM (active).

For the molecule `CCOc1ccc(CC(=O)NC2CCN(Cc3ccccc3)CC2)cc1`, the “activity change, negative = growth inhibition” value is -11.6%.

As to `CCCCn1c(N)c(N(CCC(C)C)C(=O)COC(=O)c2cccnc2OCC)c(=O)[nH]c1=O`, the “activity change, negative = growth inhibition” value was -10.1%.

Take `O=C(Nc1cccc2ccccc12)NC1CC1`: the “activity change, negative = growth inhibition” value is 3.33%.

In the case of `O=C(NCCc1ccc(F)cc1)c1ccc2nccnc2c1`, the “activity change, negative = growth inhibition” value is -16.7%.

As for `Cn1c(=O)c2c(nc(NCc3ccccc3)n2CC(N)=O)n(C)c1=O`, the “activity change, negative = growth inhibition” value was -18%.

For `COc1cc(COCC(O)CN2CCN(Cc3ccc4c(c3)OCO4)CC2)cc(OC)c1OC` (stereo unspecified), the “activity change, negative = growth inhibition” value was -5.21%.

With `CCCC1OC23CCCCC2C(C#N)(C#N)C1(C#N)C(=N)O3` (stereo unspecified), the Potency was 5.8 µM (active).

`CCCCCn1c(=O)c(C(=O)OCC)c(Cl)c2ccccc21`: the “activity change, negative = growth inhibition” value was -8.41%.

As for `O=C(Nc1ccncc1)c1ccc([N+](=O)[O-])cc1Cl`, the “activity change, negative = growth inhibition” value is -26.5%.

For `Cc1cnc(C(=O)OCc2c(C)cc(C(C)(C)C)cc2C)cn1`, the “activity change, negative = growth inhibition” value was -21.7%.

Consider `Cc1cc(C)n(-c2nc(O)cc(=O)[nH]2)n1`, for which the “activity change, negative = growth inhibition” value was 8.2%.

Turning to `COc1ncc2nc(-c3ccc(Cl)cc3)c(=O)n(C)c2n1`, the “activity change, negative = growth inhibition” value was 1.69%.

For the molecule `Nc1[nH][nH]c(=O)c1N=Nc1ccc2c(c1)OCO2`, the “activity change, negative = growth inhibition” value was -26.6%.

As to `COC(=O)c1ccc(CN2CCC(CO)(Cc3ccc(OC)cc3)CC2)cc1`, the “activity change, negative = growth inhibition” value is 5.36%.
